The nature of test [1]: probe aLefty2 binding to arrayed compounds – biochemical, biotinylated probe, 635/667 nm fluorescence, primary screen (AID 1094).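 Further: score merges spot fluorescence near 667 nm with spot signal-to-noise ratio.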 The conditions noted are these: small-molecule microarray, higher = more signal.
Test [2] relates to Noggin (protein binding on small-molecule microarray). The experiment in a line: small molecules binding Noggin protein – biochemical, 635/667 nm fluorescence, primary screen (AID 1095).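 Further: score merges 667 nm feature fluorescence with signal to noise over triplicate slides.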 The conditions noted are these: 635 nm fluorescence, higher = more signal.
Test [3] has as its target Neurogenic locus notch homolog protein 3 (Homo sapiens) (UniProt Q9UM47). The experiment in a line: small molecules binding NOTCH3 protein – biochemical, 635/667 nm fluorescence, primary screen (AID 1096). The conditions noted are these: small-molecule microarray, 635 nm fluorescence, higher = more signal.
Test [4] in a line: probe aEGFR binding to arrayed compounds – biochemical, biotinylated probe, 635/667 nm fluorescence, primary screen (AID 1097).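 Further: probe is a biotinylated anti-EGFR antibody binding compounds printed on slides; score combines fluorescence near 667 nm and signal to noise of each spot.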 The conditions noted are these: small-molecule microarray, higher = more signal.
Test [5] relates to Plasmodium falciparum Sir2 (PF13_0152, Sir2A). The experiment in a line: Plasmodium falciparum Sir2A binding compounds – biochemical, small-molecule microarray, 635 nm fluorescence, primary screen (AID 1098).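 Further: score merges spot fluorescence intensity with its signal-to-noise ratio.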 The conditions noted are these: fluorescence 635 nm, higher = more signal.
Test [6] is described as follows: probe aDKK1 binding to arrayed compounds – biochemical, biotinylated probe, 635/667 nm fluorescence, primary screen (AID 1099).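 Further: score merges 667nm spot fluorescence with signal to noise across triplicate slides.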 The conditions noted are these: small-molecule microarray, higher = more signal.
Test [7] can be described thus: probe aCHRDL2 binding to arrayed compounds – biochemical, biotinylated probe, 635/667 nm fluorescence, primary screen (AID 1100). The conditions noted are these: small-molecule microarray, higher = more signal.
Test [8] can be described thus: change in splice reporter luminescence, either direction, cell-based, HEK293, spliceosome inhibition project, primary screen (AID 1101).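 Further: HEK293 cells carrying a splicing-competent luciferase reporter gene; test concentration not given here.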 The conditions noted are these: HEK293 splicing luciferase reporter, 24 h, higher = more signal, called active from +8 up or from −8 down. For orientation: A reporter such as luciferase makes a cellular process visible.
Test [9] concerns the target Fibroblast growth factor 10 (Homo sapiens) (UniProt O15520). Kind of test: compounds binding fibroblast growth factor 10 – biochemical, small-molecule microarray, 635 nm fluorescence, primary screen (AID 1102). The conditions noted are these: FGF10 binding, fluorescence 635 nm, higher = more signal.
Test [10] deals with glycogen synthase kinase-3 (GSK3A per assay name; protocol says GSK3B). The experiment in a line: compounds binding glycogen synthase kinase-3 – biochemical, small-molecule microarray, 635 nm fluorescence, GSK3A, primary screen (AID 1103). Further: the record names both GSK3A and GSK3B. The conditions noted are these: fluorescence 635 nm, higher = more signal.
The target in test [11] is Epidermal growth factor receptor (Homo sapiens) (UniProt P00533). The experiment in a line: compounds binding epidermal growth factor receptor – biochemical, small-molecule microarray, 635 nm fluorescence, primary screen (AID 1104).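 Further: score merges 667 nm emission intensity with spot signal to noise over triplicate slides.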 The conditions noted are these: EGFR binding, higher = more signal.
In test [12] the target is Follistatin-related protein 3 (Homo sapiens) (UniProt O95633). The experiment in a line: compounds binding follistatin-related protein 3 – biochemical, small-molecule microarray, 635 nm fluorescence, primary screen (AID 1105).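 Further: score merges emission near 667 nm and signal to noise per printed spot across three slides.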 The conditions noted are these: FSTL3 binding, higher = more signal.
Test [13] has as its target Dickkopf-related protein 1 (Homo sapiens) (UniProt O94907). The experiment in a line: small molecules binding DKK1 protein – biochemical, small-molecule microarray, 635 nm fluorescence scan, primary screen (AID 1106).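 Further: score merges emission near 667 nm with signal to noise over three replicate slides.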 The conditions noted are these: higher = more signal.
Test [14] deals with Inhibin beta A chain (activin A). Kind of test: small molecules binding activin A – biochemical, small-molecule microarray, 635 nm fluorescence scan, primary screen (AID 1107).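 Further: mouse activin A protein probed at 4.33 µg/mL on printed slides; score merges bound-protein fluorescence near 667 nm with spot signal-to-noise.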 The conditions noted are these: INHBA, higher = more signal.
The subject of test [15] is Human papillomavirus type 1a protein E7 (residues 44-93). Kind of test: small molecules binding HPV E7 44-93 – biochemical, small-molecule microarray, residues 44-93, 635 nm fluorescence, primary screen (AID 1108).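 Further: E7 fragment applied at 1 µg/mL in TBST for 1 h at 4 C; score combines spot fluorescence with its signal to noise ratio.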 The conditions noted are these: fluorescence 635 nm, higher = more signal.
The nature of test [16]: hepatitis C replication reporter changes, two-sided – Huh7 cells, luciferase reporter, HCV replication inhibitor project, primary screen (AID 1109).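 Further: huh7 hepatoma cells harbouring a luciferase neomycin HCV replicon reporter; luciferase luminescence as measure of HCV replicon replication; test concentration not given here.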 The conditions noted are these: Huh7 HCV replicon luciferase reporter, 48 h; higher = more signal.
The target in test [17] is Left-right determination factor 2 (Homo sapiens) (UniProt O00292). The experiment in a line: small molecules binding LEFTY2 protein – biochemical, small-molecule microarray, 635 nm fluorescence scan, primary screen (AID 1110). The conditions noted are these: higher = more signal.
In test [18] the target is Calmodulin-1 (Homo sapiens) (UniProt P0DP23). The experiment in a line: small molecules binding calmodulin-1 with EGTA – biochemical, small-molecule microarray, Cy5-labelled CALM1, profiling panel (AID 1111).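 Further: labelled calmodulin applied in Tris saline Tween buffer holding calcium plus EGTA and DTT.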 The conditions noted are these: Cy5-CALM1 binding fluorescence, higher = more signal.
Test [19] shares this target. The experiment in a line: small molecules binding Ca-loaded calmodulin-1 – biochemical, small-molecule microarray, Cy5-labelled CALM1, plus calcium, artefact control for SMM control-protein annotation, profiling panel (AID 1112).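 Further: score merges spot fluorescence with signal to noise from triplicate slides.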 The conditions noted are these: Cy5-CALM1 binding fluorescence, higher = more signal.
The nature of test [20]: probe aWnt5a binding to arrayed compounds – biochemical, biotinylated probe, 635/667 nm fluorescence, primary screen (AID 1113).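 Further: score merges 667 nm fluorescence intensity with signal-to-noise per printed feature.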 The conditions noted are these: small-molecule microarray, higher = more signal.

Active and inactive are the calls of the source.

Chain of Dickkopf-related protein 1 (Homo sapiens) (O94907 whole entry, looked up): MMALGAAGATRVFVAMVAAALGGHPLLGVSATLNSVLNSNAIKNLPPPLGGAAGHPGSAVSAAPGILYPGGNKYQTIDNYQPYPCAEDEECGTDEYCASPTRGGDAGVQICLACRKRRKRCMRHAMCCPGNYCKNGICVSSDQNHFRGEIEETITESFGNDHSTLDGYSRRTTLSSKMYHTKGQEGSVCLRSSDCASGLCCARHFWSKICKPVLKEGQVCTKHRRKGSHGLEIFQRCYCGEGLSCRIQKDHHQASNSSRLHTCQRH
Chain of Neurogenic locus notch homolog protein 3 (Homo sapiens) (Q9UM47 whole entry, looked up): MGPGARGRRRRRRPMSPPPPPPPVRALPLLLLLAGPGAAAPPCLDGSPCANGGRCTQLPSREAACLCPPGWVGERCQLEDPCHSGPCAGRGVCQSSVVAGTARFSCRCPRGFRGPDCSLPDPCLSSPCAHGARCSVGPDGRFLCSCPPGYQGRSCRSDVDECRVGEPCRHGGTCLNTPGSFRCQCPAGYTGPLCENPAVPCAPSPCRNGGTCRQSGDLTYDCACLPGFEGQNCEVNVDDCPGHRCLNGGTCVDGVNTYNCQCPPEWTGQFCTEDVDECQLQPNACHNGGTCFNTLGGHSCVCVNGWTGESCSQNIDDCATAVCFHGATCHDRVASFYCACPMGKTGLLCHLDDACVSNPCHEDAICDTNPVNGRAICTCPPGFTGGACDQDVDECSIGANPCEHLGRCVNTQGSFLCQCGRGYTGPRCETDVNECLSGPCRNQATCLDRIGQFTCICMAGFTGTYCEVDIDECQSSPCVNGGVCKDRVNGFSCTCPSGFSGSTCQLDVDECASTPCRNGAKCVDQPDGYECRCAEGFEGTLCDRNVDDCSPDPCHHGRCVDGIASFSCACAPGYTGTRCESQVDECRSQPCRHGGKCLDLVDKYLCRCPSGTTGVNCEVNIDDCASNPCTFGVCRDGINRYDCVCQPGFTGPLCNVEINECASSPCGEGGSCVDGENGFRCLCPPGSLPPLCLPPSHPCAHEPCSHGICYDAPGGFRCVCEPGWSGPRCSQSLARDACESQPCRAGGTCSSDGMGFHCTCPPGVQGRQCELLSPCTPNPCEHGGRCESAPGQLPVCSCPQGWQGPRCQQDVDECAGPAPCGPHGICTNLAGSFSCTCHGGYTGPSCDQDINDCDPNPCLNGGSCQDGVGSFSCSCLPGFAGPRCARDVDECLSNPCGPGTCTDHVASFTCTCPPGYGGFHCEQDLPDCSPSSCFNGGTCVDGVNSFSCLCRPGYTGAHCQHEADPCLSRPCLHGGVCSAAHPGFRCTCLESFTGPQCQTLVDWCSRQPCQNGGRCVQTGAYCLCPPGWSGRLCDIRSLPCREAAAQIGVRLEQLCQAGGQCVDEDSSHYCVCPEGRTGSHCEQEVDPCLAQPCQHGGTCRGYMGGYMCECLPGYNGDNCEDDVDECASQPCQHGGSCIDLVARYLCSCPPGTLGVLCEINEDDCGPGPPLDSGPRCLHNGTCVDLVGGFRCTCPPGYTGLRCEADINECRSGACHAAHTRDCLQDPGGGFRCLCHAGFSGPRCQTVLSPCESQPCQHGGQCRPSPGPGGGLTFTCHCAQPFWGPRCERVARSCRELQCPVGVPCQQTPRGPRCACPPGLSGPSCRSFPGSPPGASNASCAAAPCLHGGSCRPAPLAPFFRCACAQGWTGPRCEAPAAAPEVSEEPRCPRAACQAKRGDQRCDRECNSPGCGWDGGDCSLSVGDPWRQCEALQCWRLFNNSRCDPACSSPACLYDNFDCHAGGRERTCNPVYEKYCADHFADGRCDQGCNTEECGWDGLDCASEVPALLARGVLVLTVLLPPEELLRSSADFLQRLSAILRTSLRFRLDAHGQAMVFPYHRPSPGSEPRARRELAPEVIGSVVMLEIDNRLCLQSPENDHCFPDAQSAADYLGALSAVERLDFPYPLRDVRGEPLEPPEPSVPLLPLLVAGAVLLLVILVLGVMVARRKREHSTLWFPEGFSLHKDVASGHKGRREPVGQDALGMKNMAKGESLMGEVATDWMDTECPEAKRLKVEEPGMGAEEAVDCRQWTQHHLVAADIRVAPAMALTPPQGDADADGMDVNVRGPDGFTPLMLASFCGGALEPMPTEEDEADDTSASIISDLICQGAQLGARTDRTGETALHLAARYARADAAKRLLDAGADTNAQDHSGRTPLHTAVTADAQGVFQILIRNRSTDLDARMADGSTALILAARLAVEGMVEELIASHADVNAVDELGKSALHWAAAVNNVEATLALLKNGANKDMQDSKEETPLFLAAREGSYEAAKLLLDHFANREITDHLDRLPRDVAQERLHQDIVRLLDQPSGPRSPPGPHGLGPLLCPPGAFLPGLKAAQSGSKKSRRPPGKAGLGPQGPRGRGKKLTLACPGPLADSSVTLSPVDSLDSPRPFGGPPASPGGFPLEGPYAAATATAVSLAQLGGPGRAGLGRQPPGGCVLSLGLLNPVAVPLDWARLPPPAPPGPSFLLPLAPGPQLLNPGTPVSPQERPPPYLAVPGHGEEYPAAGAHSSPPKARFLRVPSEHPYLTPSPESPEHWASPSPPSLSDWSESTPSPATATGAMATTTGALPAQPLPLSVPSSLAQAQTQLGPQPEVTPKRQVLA
Chain of Follistatin-related protein 3 (Homo sapiens) (O95633 whole entry, looked up): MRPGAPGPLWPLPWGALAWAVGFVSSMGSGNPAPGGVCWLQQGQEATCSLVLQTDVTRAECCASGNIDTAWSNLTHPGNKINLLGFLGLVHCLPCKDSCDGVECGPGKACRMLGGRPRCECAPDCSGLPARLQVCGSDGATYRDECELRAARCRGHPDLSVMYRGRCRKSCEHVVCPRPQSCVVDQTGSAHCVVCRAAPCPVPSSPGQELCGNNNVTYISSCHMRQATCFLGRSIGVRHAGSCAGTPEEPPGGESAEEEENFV
Chain of Fibroblast growth factor 10 (Homo sapiens) (O15520 whole entry, looked up): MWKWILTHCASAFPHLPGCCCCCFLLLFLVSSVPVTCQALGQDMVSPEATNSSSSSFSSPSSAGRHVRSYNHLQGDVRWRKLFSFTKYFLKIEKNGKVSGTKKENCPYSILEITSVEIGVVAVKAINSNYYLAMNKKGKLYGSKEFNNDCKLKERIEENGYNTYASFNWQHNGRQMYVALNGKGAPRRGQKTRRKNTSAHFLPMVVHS
Chain of Left-right determination factor 2 (Homo sapiens) (O00292 whole entry, looked up): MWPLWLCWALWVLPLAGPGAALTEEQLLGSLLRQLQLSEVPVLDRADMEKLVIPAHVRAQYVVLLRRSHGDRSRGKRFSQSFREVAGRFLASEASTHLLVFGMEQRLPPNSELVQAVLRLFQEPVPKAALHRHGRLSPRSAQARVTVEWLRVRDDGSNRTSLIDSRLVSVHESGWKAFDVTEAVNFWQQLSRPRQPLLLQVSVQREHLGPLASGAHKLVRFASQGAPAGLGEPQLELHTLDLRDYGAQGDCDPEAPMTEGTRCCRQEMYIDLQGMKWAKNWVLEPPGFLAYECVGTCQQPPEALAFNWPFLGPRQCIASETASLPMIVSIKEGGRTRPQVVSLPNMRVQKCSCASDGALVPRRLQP
Chain of Epidermal growth factor receptor (Homo sapiens) (P00533 whole entry, looked up): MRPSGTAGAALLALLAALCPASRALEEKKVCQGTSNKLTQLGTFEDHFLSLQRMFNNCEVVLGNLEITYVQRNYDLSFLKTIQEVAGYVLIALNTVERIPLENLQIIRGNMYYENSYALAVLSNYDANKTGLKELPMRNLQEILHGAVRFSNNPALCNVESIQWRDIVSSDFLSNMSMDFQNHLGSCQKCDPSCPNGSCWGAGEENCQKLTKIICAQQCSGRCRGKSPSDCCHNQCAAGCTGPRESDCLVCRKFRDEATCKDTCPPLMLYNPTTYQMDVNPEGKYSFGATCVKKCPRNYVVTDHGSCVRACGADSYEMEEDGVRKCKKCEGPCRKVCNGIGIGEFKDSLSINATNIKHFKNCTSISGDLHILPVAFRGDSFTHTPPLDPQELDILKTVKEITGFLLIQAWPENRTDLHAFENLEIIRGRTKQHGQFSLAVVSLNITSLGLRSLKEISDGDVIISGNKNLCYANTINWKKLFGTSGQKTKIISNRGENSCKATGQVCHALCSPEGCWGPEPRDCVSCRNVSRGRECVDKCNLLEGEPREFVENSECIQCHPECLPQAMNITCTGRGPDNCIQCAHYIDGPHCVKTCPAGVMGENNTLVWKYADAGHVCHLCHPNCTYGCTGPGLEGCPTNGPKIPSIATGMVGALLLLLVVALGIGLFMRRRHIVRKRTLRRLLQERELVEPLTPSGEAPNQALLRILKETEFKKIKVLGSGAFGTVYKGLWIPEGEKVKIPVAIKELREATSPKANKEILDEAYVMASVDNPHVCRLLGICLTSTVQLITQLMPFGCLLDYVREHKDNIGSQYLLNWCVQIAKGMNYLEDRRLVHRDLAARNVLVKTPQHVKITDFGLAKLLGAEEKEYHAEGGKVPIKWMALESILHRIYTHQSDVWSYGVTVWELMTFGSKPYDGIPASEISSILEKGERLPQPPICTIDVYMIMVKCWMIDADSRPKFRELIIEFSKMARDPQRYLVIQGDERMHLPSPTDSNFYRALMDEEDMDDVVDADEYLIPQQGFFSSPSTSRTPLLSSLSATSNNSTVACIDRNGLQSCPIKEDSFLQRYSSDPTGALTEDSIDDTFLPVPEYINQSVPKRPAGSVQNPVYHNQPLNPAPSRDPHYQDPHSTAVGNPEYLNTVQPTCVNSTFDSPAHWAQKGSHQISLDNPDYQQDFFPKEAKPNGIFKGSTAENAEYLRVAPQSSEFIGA

On to `CC(C)C(CO)N1C(=O)[C@@H]2[C@H]3C(=O)OCC=C[C@H]3OC23C=CCN(Cc2ccccc2)C(=O)[C@@H]13` (stereo not given in full), for which the composite z-score was -0.238 in [1]; -0.282 in test [2]; -0.316 in test [3]; -0.287 in test [4]; -0.734 in [5]; -0.26 in [6]. Also, the composite z-score is 0.0297 in test [7]; -0.367 in test [9]; -0.882 in [10]; -1.12 in test [11]; -0.718 in [12]; -0.149 in [13]. Moreover, the composite z-score in test [14] was 0.859; in test [15] it was -1.25; in [17] it was -0.275; in test [18] it was -0.886; in [19], -0.783; in [20], -0.256. Also, the z-score in test [8] is -0.346 (inactive); in [16], -0.498.
As for `C=CCC(OC(C)=O)[C@@H]1[C@@H](N(Cc2cc3ccccc3o2)C(=O)c2ccc(-c3ccccc3)cc2)c2cc(OCCCO)ccc2N1C(=O)c1ccc(-c2ccccc2)cc1` (stereo not given in full), the composite z-score is 0.0711 in [1]; -0.397 in [2]; -0.402 in test [3]; -0.0444 in [4]; -0.149 in test [5]; 0.232 in [6]. Moreover, the composite z-score was 0.641 in [7]; 0.0657 in test [9]; -0.402 in [10]; -0.154 in [11]; 0.0956 in test [12]; -0.0818 in test [13]. Moreover, the composite z-score is 1.27 in test [14]; -0.292 in test [15]; 0.0559 in [17]; 0.0671 in test [18]; 1.29 in test [19]; 0.0628 in test [20]. Besides, the z-score in [8] is -1.04 (inactive); in test [16] it was -0.366.
On to `C=C(COC)/C(=C/C[C@H](OC(C)=O)c1ccc(CO)o1)c1cnc2ccccc2c1`, for which the composite z-score is -0.0208 in test [1]; 1.55 in test [2]; 1.04 in [3]; -0.0616 in test [4]; 1.05 in test [5]; 0.0967 in test [6]. Further, the composite z-score in [7] came out at 0.131; in test [9] it was 0.979; in test [10] it was 1.29; in [11] it was 0.477; in test [12] it was 1.48; in [13], 0.639. For the same compound, the composite z-score in [14] was 1.61; in [15], 0.729; in test [17], 0.149; in [18], 0.143; in test [19], -0.387; in test [20], -0.0445. For the same compound, the values for the z-score in test [8] and in test [16] were -1.03 (inactive) and -1.18, respectively.
In the case of `CC(C)CNC(=O)[C@@H]1c2ccccc2C(=O)N(Cc2ccc(OC(F)(F)F)cc2)[C@H]1c1ccc(CO)cc1`, the composite z-score in [1] was -0.0329; in [2] it was 1.3; in test [3], 1.04; in test [4], 0.0378; in test [5] it was 1.46; in test [6], 0.799. In addition, the composite z-score in test [7] was 0.922; in [9] it was 0.64; in test [10] it was 1.28; in test [11], 0.346; in test [12], 1.26; in test [13], 0.407. The composite z-score in test [14] was 0.254; in test [15], -0.491; in test [17], 0.569; in test [18] it was 0.986; in test [19] it was -0.614; in [20], 0.0519. Besides, the z-score in test [8] is -0.787 (inactive); in test [16], -0.913.
Consider `O=C(N1CCCCC1)[C@@]1(Cc2ccccc2)N=C(c2ccc(OCCCO)cc2)O[C@H]1c1ccccc1`, for which the composite z-score in test [1] is 0.429; in test [2], 0.368; in test [3], 0.966; in test [4] it was 0.293; in test [5], 1.43; in [6] it was 1.26. For the same compound, the composite z-score in [7] is 1.31; in test [9], 0.942; in [10] it was 0.258; in [11], -0.32; in [12] it was 0.606; in test [13], 0.0474. Besides, the composite z-score in test [14] is 0.766; in test [15], 0.73; in test [17], -0.458; in [18] it was 2.45; in test [19], 1.09; in test [20], 0.801. Further, the z-score is -1.96 (inactive) in test [8] and -2.94 in [16].
Turning to `C=C(CCCC)/C(=C/C[C@H](OC(=O)c1ccncc1)c1ccc(CO)o1)c1cnc2ccccc2c1`, the composite z-score in test [1] was -0.0102; in [2], 1.19; in test [3] it was 1.09; in test [4] it was 0.0221; in test [5], 1.14; in test [6], 0.248. Moreover, the composite z-score was -0.0775 in test [7]; 1.09 in test [9]; 1.19 in [10]; 0.474 in test [11]; 1.46 in test [12]; 0.823 in test [13]. Moreover, the composite z-score in [14] is 1.46; in test [15], 0.229; in [17], 0.429; in [18], 0.697; in [19] it was 0.244; in test [20], -0.0236. The results for the z-score in test [8] and in test [16] were -0.964 (inactive) and -1.89, respectively.
As for `C=CCN1C(=O)[C@@]2(O[C@@H](CCO)[C@H]([Si](C)(C)c3ccc(OC)cc3)[C@H]2C)c2cc(N(C=O)c3ccccc3)ccc21`, the composite z-score in [1] is 0.0183; in test [2], 0.366; in test [3], 0.259; in test [4], -0.0304; in test [5], 0.592; in test [6], 0.235. The composite z-score in test [7] was 0.453; in [9], 0.341; in test [10], -0.0443; in [11] it was -0.131; in test [12] it was 0.131; in test [13] it was 0.0733. For the same compound, the composite z-score in test [14] was 1.01; in test [15], 0.192; in test [17], 0.0105; in test [18], 0.905; in [19], 1.06; in [20] it was -0.0643. Besides, the z-score was -3.43 (inactive) in test [8] and -5.12 in test [16].
For the compound `O=C(NO)[C@]1(Cc2ccccc2)N=C(c2ccc(OCCCO)cc2)O[C@@H]1c1ccccc1`, the composite z-score in [1] was 0.0204; in test [2], -0.0613; in test [3] it was -1.1; in test [4] it was -0.174; in test [5] it was 1.3; in test [6], 0.256. Besides, the composite z-score was 0.694 in test [7]; -0.227 in [9]; -0.371 in test [10]; -0.637 in test [11]; 0.262 in [12]; -0.546 in test [13]. Further, the composite z-score is -0.169 in test [14]; -0.281 in test [15]; -0.79 in [17]; -0.271 in test [18]; 0.309 in test [19]; -0.377 in test [20]. Besides, the values for the z-score in test [8] and in test [16] were -4.02 (inactive) and -1.73, respectively.

The values are drawn from PubChem BioAssay.
